Source: the supplement of paper PMC11219838
A number with no mark means an inactive call.

System: Caenorhabditis elegans L1 (N2)
Assay: survival and reproduction score of C. elegans L1 (0: 0-10 living worms, 1: 11-20, 2: 21-50, 3: >50, 4: overgrown) (score 0-4); higher = more worms, less nematicidal, active = 1 or less; extreme values may be limits of the assay
Details: 60 µM; 6 days; temperature: 20 °C
Protocol: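 DODA library (846 commercial 1,3,4- and 1,2,4-oxadiazole compounds plus commercial nematicide controls) screened at a single dose of 60 µM (0.6% DMSO) in 96-well plates, two biological replicates. Read-outs: C. elegans N2 L1 survival/reproduction score at day 6, 20 °C (0: 0-10 worms, 1: 11-20, 2: 21-50, 3: >50, 4: overgrown/starved). C. elegans daf-2 dauer, D. dipsaci and M. hapla J2 mobility at day 5, 20 °C, and P. penetrans mobility at day 5, 20 °C, each relative to DMSO controls. M. hapla egg hatching at day 12, 25 °C, relative to the mean of 8 DMSO wells on the same plate.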

**Q.** `Cc1ccc(CSc2nnc(-c3ccncc3)o2)cc1` was tested. Which “survival and reproduction score” value did it give?
**A.** 4

**Q.** How did the “survival and reproduction score” value turn out when `COc1nc(-c2ccc(C)cc2)ccc1-c1noc(-c2ccc(F)cc2)n1` was run?
**A.** 4

**Q.** `Cc1csc(NC(=O)CSc2nnc(-c3ccccc3Cl)o2)n1` was tested. Which “survival and reproduction score” value did it give?
**A.** 4

**Q.** With `Cc1cccc(-c2noc(-c3ccc(C)cc3Cl)n2)c1` as the compound, how does the “survival and reproduction score” value read?
**A.** 4

**Q.** `COc1ccccc1NC(=O)CSc1nnc(-c2ccc(Cl)cc2)o1` was tested. Which “survival and reproduction score” value did it give?
**A.** 4

**Q.** How did the “survival and reproduction score” value turn out when `O=C(Nc1ccccc1-c1nc(-c2ccncc2)no1)c1ccccc1Cl` was run?
**A.** 4

**Q.** For `CCCC(=O)Nc1ccccc1-c1nc(-c2ccncc2)no1`, which “survival and reproduction score” value is on record?
**A.** 4

**Q.** For `Cc1cc(OCc2nc(-c3cccnc3)no2)c(C)c(C)c1Br`, which “survival and reproduction score” value is on record?
**A.** 4

**Q.** `COc1ccc(Cl)cc1-c1noc(COc2ccc(Cl)cc2)n1` was tested. Which “survival and reproduction score” value did it give?
**A.** 4

**Q.** With `COc1ccccc1OCc1nc(-c2ccccc2)no1` as the compound, how does the “survival and reproduction score” value read?
**A.** 4

**Q.** For `CCOc1nc(-c2ccccc2)ccc1-c1noc(-c2cccc(OC)c2)n1`, which “survival and reproduction score” value is on record?
**A.** 4

**Q.** For `O=C(CSc1nnc(-c2ccncc2)o1)Nc1cccc(Cl)c1Cl`, which “survival and reproduction score” value is on record?
**A.** 4

**Q.** Which “survival and reproduction score” value does the source give for `COc1ccc(-c2nnc(SCC(=O)c3ccccc3)o2)cc1` here?
**A.** 4

**Q.** Which “survival and reproduction score” value does the source give for `Cc1ccc(-c2nc(-c3ccc4c(c3)OCO4)no2)cc1` here?
**A.** 4

**Q.** `Clc1ccc(-c2nc(-c3ccc4c(c3)OCO4)no2)cc1` was tested. Which “survival and reproduction score” value did it give?
**A.** 4

**Q.** For `COc1nc(-c2ccc(C)cc2)ccc1-c1noc(-c2cccc(C)c2)n1`, which “survival and reproduction score” value is on record?
**A.** 4

**Q.** For `COc1ccc(Cl)cc1-c1nc(-c2ccc3c(c2)OCO3)no1`, which “survival and reproduction score” value is on record?
**A.** 4

**Q.** For `COc1ccccc1CC(=O)Nc1ccc(-c2noc(-c3ccccc3C)n2)cc1`, which “survival and reproduction score” value is on record?
**A.** 4

**Q.** For `CCCc1nnc(CSc2nnc(-c3ccc(Cl)cc3)o2)o1`, which “survival and reproduction score” value is on record?
**A.** 1 (active)

**Q.** For `Cc1ccc(-c2nc(C3CCCCC3)no2)cc1`, which “survival and reproduction score” value is on record?
**A.** 0 (active)

**Q.** Which “survival and reproduction score” value does the source give for `Cc1ccc(CSc2nnc(-c3cccc(Br)c3)o2)c(C)c1` here?
**A.** 4

**Q.** `O=C(CSc1nnc(-c2cccc(Cl)c2)o1)Nc1nccs1` was tested. Which “survival and reproduction score” value did it give?
**A.** 4

**Q.** With `COc1ccc(-c2noc(CSc3nc4cc(C)ccc4[nH]3)n2)cc1` as the compound, how does the “survival and reproduction score” value read?
**A.** 4

**Q.** For `FC(F)(F)c1cccc(-c2noc(-c3ccc4c(c3)OCO4)n2)c1`, which “survival and reproduction score” value is on record?
**A.** 4

**Q.** For `O=C(CSc1nnc(-c2cccc(Cl)c2)o1)NC1CCCCC1`, which “survival and reproduction score” value is on record?
**A.** 4

**Q.** For `Brc1ccc(-c2noc(-c3ccc(Br)o3)n2)o1`, which “survival and reproduction score” value is on record?
**A.** 0.5 (active)

**Q.** For `CCCCc1ccc(-c2nc(-c3cccnc3)no2)cc1`, which “survival and reproduction score” value is on record?
**A.** 0 (active)

**Q.** How did the “survival and reproduction score” value turn out when `Brc1ccc(-c2nnc(SCc3ccccc3)o2)cc1` was run?
**A.** 4

**Q.** How did the “survival and reproduction score” value turn out when `COc1ccc(-c2noc(COc3ccccc3)n2)cc1` was run?
**A.** 0 (active)

**Q.** Which “survival and reproduction score” value does the source give for `Cc1cc(C)cc(OCc2nc(-c3ccccc3Cl)no2)c1` here?
**A.** 4

**Q.** With `CCOC(=O)c1sc(NC(=O)CSc2nnc(-c3ccc(Cl)cc3)o2)c(C(=O)OCC)c1C` as the compound, how does the “survival and reproduction score” value read?
**A.** 4

**Q.** `Cn1c(SCc2nnc(-c3ccccc3)o2)nnc1-c1ccco1` was tested. Which “survival and reproduction score” value did it give?
**A.** 4

**Q.** For `Cc1ccccc1-c1nc(-c2ccccc2Cl)no1`, which “survival and reproduction score” value is on record?
**A.** 0 (active)

**Q.** With `CC[C@H](C)[C@H]1O[C@]2(C=C[C@@H]1C)C[C@@H]1C[C@@H](C/C=C(\C)[C@@H](O[C@H]3C[C@H](OC)[C@@H](O[C@H]4C[C@H](OC)[C@@H](O)[C@H](C)O4)[C@H](C)O3)[C@@H](C)/C=C/C=C3\CO[C@@H]4[C@H](O)C(C)=C[C@@H](C(=O)O1)[C@]34O)O2.CO[C@H]1C[C@H](O[C@H]2[C@H](C)O[C@@H](O[C@@H]3/C(C)=C/C[C@@H]4C[C@@H](C[C@]5(C=C[C@H](C)[C@@H](C(C)C)O5)O4)OC(=O)[C@@H]4C=C(C)[C@@H](O)[C@H]5OC/C(=C\C=C\[C@@H]3C)[C@]54O)C[C@@H]2OC)O[C@@H](C)[C@@H]1O` [abamectin] as the compound, how does the “survival and reproduction score” value read?
**A.** 0 (active)

**Q.** With `Cc1ccccc1-c1nnc(SCc2ccccc2Cl)o1` as the compound, how does the “survival and reproduction score” value read?
**A.** 4

**Q.** With `COc1ccc(-c2noc(COc3ccc(C4CCCCC4)cc3)n2)cc1` as the compound, how does the “survival and reproduction score” value read?
**A.** 4

**Q.** With `CN(C(=O)CSc1nnc(-c2ccccc2)o1)c1ccccc1` as the compound, how does the “survival and reproduction score” value read?
**A.** 4

**Q.** For `Clc1ccc(-c2noc(COc3ccc4c(c3)OCO4)n2)cc1`, which “survival and reproduction score” value is on record?
**A.** 4

**Q.** How did the “survival and reproduction score” value turn out when `C=CCOc1ccc(-c2nc(-c3cccnc3)no2)cc1` was run?
**A.** 0 (active)

**Q.** For `Clc1ccc(-c2nc(-c3ccncc3)no2)cc1`, which “survival and reproduction score” value is on record?
**A.** 0.5 (active)
